Data: the supplement of paper PMC11732987, “Enantioselective OTUD7B fragment discovery through chemoproteomics screening and high-throughput optimisation” (Communications Chemistry, 2025)

Columns and labels:
Test in all cases: log2 ratio of Biotin-Ahx-Ub-VS probe labelling (fragment/DMSO); higher = less target engagement (more negative = stronger competition), active = hit call of the paper (q ≤ 0.05, log2 ratio ≤ -1)
Conditions in all cases: compound concentration: 200 uM; treatment time: 3 h
[1] = target: T1, USP19 (UniProt O94966)
T1 sequence (whole entry): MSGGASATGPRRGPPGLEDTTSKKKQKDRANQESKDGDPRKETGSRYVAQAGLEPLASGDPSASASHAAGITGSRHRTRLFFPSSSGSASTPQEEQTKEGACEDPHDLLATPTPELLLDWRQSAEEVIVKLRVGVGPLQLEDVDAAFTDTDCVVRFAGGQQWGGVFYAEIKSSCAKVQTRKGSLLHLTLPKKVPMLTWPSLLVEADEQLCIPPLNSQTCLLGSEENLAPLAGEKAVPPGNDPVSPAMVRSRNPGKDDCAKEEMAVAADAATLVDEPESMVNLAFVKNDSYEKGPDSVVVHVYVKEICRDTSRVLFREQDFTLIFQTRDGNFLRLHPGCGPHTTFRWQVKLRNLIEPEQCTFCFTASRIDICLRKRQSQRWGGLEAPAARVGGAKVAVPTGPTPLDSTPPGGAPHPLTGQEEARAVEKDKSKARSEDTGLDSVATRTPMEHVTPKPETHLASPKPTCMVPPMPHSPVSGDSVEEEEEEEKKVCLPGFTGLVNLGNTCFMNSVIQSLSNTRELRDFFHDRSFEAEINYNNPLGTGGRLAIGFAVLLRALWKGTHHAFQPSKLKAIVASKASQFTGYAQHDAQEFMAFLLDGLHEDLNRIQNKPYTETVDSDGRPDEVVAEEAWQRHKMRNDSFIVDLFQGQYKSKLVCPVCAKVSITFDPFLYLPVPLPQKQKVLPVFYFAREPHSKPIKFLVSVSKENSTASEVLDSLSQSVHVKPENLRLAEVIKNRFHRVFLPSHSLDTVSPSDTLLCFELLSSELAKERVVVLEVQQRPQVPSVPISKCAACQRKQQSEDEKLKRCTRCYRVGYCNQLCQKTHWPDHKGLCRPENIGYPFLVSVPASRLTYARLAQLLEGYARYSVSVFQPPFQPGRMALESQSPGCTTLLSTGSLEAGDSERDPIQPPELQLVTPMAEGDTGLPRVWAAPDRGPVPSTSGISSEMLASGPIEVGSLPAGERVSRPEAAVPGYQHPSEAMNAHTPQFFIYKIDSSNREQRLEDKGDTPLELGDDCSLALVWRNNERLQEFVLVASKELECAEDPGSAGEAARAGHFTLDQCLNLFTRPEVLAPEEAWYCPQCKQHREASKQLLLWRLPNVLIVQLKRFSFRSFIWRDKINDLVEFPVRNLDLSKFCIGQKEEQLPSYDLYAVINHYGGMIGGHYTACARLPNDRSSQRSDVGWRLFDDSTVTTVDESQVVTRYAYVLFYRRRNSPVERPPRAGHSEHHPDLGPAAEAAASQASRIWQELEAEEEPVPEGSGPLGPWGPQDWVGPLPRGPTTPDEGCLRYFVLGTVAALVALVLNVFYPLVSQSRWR
Summary of the method: (§1)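 Global-median-normalised Spectronaut label-free quantities were compared by unpaired t-test, and values are average log2 ratios of fragment over vehicle. Only proteins with ≥2 unique peptides were used. HEK293T lysate (495 µg per sample) was treated in triplicate with fragment at 200 µM or vehicle for 3 h and then with Biotin-Ahx-Ub-VS at 0.5 µM final for 1 h. Labelled DUBs were then NeutrAvidin-enriched, digested with LysC and trypsin, and run by diaPASEF LC-MS/MS.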

[2] = target: USP24 (UniProt Q9UPU5)
Sequence of USP24 (Q9UPU5 whole entry): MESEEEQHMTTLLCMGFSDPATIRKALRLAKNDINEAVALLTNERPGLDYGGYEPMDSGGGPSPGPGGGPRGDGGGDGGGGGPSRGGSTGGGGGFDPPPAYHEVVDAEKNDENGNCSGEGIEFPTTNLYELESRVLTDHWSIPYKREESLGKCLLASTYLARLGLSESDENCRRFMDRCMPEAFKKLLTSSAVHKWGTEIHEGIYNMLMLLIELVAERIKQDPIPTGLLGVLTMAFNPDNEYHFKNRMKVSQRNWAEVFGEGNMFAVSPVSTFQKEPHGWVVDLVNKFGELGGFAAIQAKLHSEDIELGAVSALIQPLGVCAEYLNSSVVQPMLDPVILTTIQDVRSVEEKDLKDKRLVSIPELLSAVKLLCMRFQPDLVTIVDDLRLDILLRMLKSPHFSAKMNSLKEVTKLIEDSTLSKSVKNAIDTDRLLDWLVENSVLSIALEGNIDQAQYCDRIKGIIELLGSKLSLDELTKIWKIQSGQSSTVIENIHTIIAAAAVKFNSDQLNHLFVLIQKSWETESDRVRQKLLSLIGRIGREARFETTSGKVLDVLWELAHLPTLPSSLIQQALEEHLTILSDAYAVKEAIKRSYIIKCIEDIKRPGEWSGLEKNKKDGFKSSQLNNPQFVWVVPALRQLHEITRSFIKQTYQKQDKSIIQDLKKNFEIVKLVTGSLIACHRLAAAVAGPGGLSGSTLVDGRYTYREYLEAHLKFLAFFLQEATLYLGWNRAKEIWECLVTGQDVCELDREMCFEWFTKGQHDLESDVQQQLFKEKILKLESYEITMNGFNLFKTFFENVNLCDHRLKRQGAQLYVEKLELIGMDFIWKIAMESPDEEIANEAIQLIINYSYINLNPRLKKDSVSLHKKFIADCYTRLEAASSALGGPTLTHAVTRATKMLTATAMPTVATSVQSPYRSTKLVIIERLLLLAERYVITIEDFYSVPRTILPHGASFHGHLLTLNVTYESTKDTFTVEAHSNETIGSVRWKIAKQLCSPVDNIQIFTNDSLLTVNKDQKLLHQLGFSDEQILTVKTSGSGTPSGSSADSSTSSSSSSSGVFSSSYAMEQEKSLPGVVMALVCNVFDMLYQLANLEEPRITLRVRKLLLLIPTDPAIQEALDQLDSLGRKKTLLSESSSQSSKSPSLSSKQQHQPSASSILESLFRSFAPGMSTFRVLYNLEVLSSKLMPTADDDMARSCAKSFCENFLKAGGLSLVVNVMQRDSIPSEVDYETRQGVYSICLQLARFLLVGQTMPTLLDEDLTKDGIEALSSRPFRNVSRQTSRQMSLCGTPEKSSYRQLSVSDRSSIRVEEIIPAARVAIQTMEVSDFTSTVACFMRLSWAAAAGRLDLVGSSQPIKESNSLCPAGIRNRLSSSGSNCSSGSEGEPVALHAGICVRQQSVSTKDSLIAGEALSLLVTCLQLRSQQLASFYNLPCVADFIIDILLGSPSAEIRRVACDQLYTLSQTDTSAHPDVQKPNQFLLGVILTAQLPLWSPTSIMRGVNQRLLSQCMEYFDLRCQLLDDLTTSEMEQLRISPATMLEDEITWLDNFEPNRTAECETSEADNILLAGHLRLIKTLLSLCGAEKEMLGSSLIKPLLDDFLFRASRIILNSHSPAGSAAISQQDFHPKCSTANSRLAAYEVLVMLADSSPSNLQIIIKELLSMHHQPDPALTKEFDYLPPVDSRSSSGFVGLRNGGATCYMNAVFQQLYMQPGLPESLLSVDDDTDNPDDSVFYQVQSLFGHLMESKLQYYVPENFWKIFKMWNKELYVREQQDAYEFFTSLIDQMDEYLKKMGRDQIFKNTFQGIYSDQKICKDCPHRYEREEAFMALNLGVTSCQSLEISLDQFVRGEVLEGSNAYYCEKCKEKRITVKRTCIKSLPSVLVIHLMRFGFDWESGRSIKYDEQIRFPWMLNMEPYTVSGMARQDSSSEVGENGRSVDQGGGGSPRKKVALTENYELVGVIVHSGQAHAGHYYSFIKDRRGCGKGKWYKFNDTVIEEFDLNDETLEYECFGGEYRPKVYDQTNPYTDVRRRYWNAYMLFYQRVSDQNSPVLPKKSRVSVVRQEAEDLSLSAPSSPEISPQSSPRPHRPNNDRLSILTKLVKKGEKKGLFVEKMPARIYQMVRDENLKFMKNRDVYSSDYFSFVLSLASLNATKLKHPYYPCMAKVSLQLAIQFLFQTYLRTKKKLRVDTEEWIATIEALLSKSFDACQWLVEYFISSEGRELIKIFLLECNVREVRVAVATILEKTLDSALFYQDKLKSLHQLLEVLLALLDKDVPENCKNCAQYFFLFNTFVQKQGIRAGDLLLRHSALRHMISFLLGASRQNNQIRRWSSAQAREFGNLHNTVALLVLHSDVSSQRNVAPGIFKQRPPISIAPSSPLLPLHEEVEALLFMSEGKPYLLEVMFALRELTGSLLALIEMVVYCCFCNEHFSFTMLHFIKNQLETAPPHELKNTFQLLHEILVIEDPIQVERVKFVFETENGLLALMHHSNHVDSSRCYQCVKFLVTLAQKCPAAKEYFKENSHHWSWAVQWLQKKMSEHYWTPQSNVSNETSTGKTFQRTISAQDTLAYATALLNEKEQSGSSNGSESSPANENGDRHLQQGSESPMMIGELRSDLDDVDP
Summary of the method: as §1

[3] = target: T2, USP25 (UniProt Q9UHP3)
T2 sequence (whole entry): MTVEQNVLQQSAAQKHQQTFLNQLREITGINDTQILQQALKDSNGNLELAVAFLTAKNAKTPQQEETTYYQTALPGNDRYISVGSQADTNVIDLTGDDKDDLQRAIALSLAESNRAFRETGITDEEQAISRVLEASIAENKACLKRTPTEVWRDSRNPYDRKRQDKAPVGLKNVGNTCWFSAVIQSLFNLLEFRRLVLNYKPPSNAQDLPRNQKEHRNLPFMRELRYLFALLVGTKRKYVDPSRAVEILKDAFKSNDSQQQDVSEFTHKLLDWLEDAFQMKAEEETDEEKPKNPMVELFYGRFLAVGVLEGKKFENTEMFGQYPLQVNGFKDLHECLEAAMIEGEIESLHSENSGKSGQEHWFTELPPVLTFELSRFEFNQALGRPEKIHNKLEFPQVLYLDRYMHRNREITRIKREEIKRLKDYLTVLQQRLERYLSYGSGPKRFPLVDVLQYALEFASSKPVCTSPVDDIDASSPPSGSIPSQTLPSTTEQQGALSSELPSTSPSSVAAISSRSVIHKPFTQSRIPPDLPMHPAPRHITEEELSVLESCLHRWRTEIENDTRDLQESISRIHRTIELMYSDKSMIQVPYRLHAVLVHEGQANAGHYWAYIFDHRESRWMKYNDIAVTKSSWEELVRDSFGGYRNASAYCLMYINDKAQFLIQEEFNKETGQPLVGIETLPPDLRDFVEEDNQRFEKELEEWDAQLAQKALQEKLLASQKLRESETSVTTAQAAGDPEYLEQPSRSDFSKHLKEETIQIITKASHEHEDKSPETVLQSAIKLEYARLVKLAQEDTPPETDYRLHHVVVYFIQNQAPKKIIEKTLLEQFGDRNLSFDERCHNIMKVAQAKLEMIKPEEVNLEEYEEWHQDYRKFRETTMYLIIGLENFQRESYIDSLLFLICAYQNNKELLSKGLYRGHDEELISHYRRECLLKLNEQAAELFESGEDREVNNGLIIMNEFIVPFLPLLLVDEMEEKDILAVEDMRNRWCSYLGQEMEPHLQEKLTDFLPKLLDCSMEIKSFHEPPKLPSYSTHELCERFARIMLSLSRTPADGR
Summary of the method: as §1

[4] = target: T3, USP28 (UniProt Q96RU2)
T3 sequence (whole entry): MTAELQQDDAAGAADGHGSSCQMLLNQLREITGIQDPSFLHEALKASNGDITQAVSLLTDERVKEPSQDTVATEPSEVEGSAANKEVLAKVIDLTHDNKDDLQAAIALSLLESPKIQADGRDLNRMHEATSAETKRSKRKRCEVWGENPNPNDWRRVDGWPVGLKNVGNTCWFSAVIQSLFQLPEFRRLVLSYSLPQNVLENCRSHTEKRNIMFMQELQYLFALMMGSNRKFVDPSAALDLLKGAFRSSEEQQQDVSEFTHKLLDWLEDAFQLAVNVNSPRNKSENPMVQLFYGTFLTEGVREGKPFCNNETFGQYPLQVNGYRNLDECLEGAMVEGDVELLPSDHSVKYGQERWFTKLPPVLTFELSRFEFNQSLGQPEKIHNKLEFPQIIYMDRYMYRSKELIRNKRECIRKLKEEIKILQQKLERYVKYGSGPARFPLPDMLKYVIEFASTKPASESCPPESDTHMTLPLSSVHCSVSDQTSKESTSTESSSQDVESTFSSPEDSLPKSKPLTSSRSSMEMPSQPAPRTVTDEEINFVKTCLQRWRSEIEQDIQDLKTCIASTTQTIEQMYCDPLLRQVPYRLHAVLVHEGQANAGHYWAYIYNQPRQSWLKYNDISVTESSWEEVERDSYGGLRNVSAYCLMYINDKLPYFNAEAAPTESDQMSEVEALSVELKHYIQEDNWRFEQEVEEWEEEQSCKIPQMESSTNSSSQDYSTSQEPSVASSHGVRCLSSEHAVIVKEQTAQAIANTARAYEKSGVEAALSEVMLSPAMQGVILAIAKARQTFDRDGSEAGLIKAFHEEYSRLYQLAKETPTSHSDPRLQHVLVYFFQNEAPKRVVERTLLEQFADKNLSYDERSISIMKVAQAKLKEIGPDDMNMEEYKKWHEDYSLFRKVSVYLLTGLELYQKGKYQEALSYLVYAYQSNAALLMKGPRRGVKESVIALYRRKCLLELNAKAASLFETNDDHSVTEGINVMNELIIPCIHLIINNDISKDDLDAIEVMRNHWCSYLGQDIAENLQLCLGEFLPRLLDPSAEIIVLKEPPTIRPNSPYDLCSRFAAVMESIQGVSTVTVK
Summary of the method: as §1

Measured: log2 ratio of Biotin-Ahx-Ub-VS probe labelling

NC(=O)C(Cc1ccccc1)NC(=O)CCl (centres undefined)
inactive: [1] -0.0793 | [2] -0.0605 | [3] -0.291 | [4] -0.39
